Reference: the supplement of paper PMC10849652
Of roughly 7,900 targets only a part is listed; those with a hit were picked by preference. About 0.6% of all pairs of compound and target were hits. Unmarked numbers belong to inactive results.

Tests used:
Assay in all cases: log2 fold change, soluble protein after heating vs DMSO (PISA); higher = thermal stabilisation; K562 cells, 10 uM, 30 min; active = over 0.2 and 3.5 SD of the protein, either way, in both replicates (recomputed)
erlotinib = compound: C#Cc1cccc(Nc2ncnc3cc(OCCOC)c(OCCOC)cc23)c1 [erlotinib]
In short: (§1)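 K562 cells at 2×10^6 cells/mL were exposed to 10 μM compound for 30 min, then aliquots were heated for 3 min across 48°C-58°C, pooled, and extracted in PBS containing 0.5% NP-40 at 4°C. The supernatant after 21,000xg for 90 min was taken as soluble protein and measured by TMTpro 16plex LC-MS/MS with channel sums equalised. Thermal stability is reported relative to control samples, with values from duplicates. Fold changes are given on a log2 scale.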

[1] = compound: C/C(=N\NC(=O)C1=CC(=CC=C1)S(=O)(=O)N2CCOCC2)/C3=C(C=CC(=C3)Cl)O
In short: as §1

[2] = compound: C1=CC(=CC=C1C2=NC3=C(N2)C=C(C=C3)C(=O)N)OC4=CC=C(C=C4)Cl
In short: as §1

[3] = compound: C1=CC2=C(C=CC(=C2)/C=C\3/C(=O)NC(=NCC4=CC=CS4)S3)N=C1
In short: as §1

[4] = compound: C1=CC2=NC=CN=C2C=C1/C=C/3\C(=O)NC(=O)S3
In short: as §1

[5] = compound: C1=CC=C(C=C1)C2=NC(=C(N2)C3=CC=NC=C3)C4=CC(=C(C=C4)Cl)O
In short: as §1

[6] = compound: C1=CC=C2C(=C1)C3=NNC4=CC=CC(=C43)C2=O
In short: as §1

[7] = compound: C1CCN(C1)C(=O)NC2=CC=CC(=C2)NC3=NC=C(C(=N3)NCCC4=CN=CN4)Br
In short: as §1

[8] = compound: C1CN(CCC1(CC2=CC=C(C=C2)Cl)N)C3=NC=NC4=C3C=CN4
In short: as §1

IRAK-1-4 Inhibitor I = compound: C1COCCN1CCN2C3=CC=CC=C3N=C2NC(=O)C4=CC(=CC=C4)[N+](=O)[O-] [IRAK-1-4 Inhibitor I]
In short: as §1

ibrutinib = compound: C=CC(=O)N1CCC[C@@H](n2nc(-c3ccc(Oc4ccccc4)cc3)c3c(N)ncnc32)C1 [ibrutinib]
In short: as §1

[9] = compound: CC(=O)c1cnc2ccc(-c3cc(Cl)c(O)c(Cl)c3)nc2c1N[C@H]1CC[C@H](CN(C)C)CC1
In short: as §1

ralimetinib = compound: CC(C)(C)Cn1c(N)nc2ccc(-c3[nH]c(C(C)(C)C)nc3-c3ccc(F)cc3)nc21 [ralimetinib]
In short: as §1

[10] = compound: CC(C)C1=C2N=C(C=C(N2N=C1)NCC3=CC=CC=C3)NCCCCCCN
In short: as §1

[11] = compound: CC(C)C[C@@H](C=O)NC(=O)[C@H](CC(C)C)NC(=O)[C@H](CC(C)C)NC(=O)OCc1ccccc1
In short: as §1

pinometostat = compound: CC(C)N(C[C@H]1O[C@@H](n2cnc3c(N)ncnc32)[C@H](O)[C@@H]1O)[C@H]1C[C@@H](CCc2nc3cc(C(C)(C)C)ccc3[nH]2)C1 [pinometostat]
In short: as §1

[12] = compound: CC1=C(C(CC(=O)N1)C2=CC=C(C=C2)C(F)(F)F)C(=O)NC3=C(C=C4C(=C3)C=NN4)F
In short: as §1

[13] = compound: CC1=C(C2=C(C=C1)C(=O)C3=CC=CC=C3N2CCCN)C
In short: as §1

[14] = compound: C1=CC(=C(C=C1Cl)C2=NC3=NC=CN=C3C(=N2)NC4=CC=NC=C4)F
In short: as §1

[15] = compound: CC(C)(O)CC(=O)NCCn1ccc2ncnc(Nc3ccc(Oc4cccc(C(F)(F)F)c4)c(Cl)c3)c21
In short: as §1

Chain of UniProt Q9UKU0 (Q9UKU0 whole entry, looked up): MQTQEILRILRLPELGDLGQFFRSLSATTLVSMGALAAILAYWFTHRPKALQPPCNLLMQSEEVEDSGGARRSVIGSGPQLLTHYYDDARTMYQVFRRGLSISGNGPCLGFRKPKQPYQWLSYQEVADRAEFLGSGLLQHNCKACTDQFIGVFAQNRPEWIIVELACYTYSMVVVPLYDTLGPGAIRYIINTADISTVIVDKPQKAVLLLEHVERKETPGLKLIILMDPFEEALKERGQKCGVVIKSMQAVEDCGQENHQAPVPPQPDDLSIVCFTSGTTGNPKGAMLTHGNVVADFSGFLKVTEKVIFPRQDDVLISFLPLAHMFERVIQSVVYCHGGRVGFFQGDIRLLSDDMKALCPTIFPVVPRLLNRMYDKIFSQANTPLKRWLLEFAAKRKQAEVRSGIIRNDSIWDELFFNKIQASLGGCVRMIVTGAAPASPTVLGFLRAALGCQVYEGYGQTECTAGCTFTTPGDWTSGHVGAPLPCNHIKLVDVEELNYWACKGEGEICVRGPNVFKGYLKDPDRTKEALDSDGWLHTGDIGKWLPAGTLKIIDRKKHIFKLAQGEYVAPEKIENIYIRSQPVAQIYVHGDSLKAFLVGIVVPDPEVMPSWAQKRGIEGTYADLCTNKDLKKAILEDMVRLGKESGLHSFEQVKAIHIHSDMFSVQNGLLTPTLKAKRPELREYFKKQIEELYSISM
Chain of UniProt Q9HCU9 (Q9HCU9 whole entry, looked up): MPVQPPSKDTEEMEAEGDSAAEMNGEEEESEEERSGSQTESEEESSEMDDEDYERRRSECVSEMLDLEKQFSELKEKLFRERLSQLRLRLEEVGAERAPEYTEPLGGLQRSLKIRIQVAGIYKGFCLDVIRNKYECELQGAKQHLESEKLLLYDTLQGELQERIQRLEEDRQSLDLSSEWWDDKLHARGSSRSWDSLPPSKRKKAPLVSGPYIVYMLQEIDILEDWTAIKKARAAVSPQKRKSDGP
Chain of UniProt Q8IUR7 (Q8IUR7 whole entry, looked up): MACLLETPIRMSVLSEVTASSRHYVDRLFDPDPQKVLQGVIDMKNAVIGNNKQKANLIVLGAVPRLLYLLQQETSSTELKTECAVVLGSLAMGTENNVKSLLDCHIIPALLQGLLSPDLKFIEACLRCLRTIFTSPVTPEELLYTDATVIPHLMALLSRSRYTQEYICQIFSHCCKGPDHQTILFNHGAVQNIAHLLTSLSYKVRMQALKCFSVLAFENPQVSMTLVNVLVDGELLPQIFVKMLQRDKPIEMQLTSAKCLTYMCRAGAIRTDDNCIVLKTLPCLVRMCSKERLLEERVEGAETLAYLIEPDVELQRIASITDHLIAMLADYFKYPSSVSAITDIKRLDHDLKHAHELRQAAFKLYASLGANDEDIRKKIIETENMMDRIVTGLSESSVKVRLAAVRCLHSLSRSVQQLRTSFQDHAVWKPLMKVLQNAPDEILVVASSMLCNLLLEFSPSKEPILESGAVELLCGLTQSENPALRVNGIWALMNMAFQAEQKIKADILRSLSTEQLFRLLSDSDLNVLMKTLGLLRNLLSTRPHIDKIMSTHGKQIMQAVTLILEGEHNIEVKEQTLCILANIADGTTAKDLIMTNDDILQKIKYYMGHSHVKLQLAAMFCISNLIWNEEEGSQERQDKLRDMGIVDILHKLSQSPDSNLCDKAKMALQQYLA
Chain of UniProt Q8IXM2 (Q8IXM2 whole entry, looked up): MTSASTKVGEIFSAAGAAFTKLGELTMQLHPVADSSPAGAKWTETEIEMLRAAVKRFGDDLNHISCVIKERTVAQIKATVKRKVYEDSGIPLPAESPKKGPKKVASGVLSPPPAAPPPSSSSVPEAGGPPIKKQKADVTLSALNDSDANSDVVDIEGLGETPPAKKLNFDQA
Chain of UniProt Q9BUT1 (Q9BUT1 whole entry, looked up): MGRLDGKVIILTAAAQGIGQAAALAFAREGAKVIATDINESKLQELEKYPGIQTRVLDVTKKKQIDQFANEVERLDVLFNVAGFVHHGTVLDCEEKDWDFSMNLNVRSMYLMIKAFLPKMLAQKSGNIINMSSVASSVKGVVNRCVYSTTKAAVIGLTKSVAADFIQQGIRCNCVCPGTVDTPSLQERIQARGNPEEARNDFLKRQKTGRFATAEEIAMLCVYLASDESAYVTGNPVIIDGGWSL
Chain of UniProt P98171 (P98171 whole entry, looked up): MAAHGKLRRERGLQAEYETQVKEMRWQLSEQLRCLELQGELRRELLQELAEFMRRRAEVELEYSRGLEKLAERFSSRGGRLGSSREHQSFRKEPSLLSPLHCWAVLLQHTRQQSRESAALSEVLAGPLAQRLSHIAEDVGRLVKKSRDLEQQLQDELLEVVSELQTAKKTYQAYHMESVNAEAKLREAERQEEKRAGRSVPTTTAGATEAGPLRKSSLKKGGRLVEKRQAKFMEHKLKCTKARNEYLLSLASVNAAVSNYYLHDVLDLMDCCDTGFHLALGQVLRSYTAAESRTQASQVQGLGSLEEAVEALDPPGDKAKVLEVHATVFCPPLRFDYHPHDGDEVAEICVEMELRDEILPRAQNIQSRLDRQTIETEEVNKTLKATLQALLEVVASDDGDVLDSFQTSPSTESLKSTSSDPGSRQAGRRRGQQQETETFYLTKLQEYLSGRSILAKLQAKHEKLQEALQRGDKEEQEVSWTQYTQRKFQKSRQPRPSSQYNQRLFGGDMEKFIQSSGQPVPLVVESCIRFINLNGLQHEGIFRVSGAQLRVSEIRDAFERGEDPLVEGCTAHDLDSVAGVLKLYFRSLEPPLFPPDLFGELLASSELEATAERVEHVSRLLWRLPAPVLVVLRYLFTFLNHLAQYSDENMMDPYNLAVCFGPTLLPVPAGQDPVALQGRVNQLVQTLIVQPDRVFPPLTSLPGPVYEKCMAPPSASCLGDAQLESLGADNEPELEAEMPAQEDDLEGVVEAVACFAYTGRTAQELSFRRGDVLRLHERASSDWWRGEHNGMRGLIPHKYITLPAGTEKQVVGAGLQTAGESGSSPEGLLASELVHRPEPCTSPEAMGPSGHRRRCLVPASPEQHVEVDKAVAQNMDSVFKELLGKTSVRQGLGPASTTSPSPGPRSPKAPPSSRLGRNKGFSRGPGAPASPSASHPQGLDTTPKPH
Chain of UniProt Q13825 (Q13825 whole entry, looked up): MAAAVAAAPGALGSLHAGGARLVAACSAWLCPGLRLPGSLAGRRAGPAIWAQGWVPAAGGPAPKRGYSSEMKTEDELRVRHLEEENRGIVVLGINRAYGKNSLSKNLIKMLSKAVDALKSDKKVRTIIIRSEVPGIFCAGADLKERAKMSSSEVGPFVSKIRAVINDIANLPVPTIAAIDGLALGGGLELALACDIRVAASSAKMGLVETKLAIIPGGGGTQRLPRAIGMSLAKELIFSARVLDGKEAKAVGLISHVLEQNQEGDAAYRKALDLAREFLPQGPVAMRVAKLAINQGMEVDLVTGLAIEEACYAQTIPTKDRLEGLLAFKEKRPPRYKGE
Chain of UniProt Q9H6S1 (Q9H6S1 whole entry, looked up): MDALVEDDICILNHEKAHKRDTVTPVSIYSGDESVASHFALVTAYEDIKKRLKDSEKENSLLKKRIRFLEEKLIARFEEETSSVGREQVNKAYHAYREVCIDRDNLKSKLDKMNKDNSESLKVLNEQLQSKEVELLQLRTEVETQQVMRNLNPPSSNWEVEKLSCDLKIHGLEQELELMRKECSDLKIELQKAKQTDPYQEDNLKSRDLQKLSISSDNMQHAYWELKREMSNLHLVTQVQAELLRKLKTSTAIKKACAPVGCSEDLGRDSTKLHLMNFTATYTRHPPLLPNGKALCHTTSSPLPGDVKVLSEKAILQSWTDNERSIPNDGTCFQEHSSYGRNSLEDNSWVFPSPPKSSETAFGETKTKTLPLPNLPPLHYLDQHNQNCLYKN
Chain of UniProt P05091 (P05091 whole entry, looked up): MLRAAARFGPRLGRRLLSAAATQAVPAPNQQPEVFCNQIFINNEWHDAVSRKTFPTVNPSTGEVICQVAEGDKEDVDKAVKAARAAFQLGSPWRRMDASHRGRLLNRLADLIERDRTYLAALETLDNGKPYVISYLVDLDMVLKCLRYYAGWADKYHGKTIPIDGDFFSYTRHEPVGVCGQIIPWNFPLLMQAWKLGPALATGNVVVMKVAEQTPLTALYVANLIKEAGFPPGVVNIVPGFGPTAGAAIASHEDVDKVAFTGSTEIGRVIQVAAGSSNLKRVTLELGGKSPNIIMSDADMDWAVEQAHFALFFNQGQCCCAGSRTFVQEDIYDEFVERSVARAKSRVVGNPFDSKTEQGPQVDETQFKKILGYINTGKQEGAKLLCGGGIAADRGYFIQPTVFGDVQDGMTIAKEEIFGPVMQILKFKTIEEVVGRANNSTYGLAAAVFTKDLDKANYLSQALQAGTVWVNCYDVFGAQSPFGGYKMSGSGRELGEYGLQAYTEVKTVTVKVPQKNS
Chain of UniProt Q14CW9 (Q14CW9 whole entry, looked up): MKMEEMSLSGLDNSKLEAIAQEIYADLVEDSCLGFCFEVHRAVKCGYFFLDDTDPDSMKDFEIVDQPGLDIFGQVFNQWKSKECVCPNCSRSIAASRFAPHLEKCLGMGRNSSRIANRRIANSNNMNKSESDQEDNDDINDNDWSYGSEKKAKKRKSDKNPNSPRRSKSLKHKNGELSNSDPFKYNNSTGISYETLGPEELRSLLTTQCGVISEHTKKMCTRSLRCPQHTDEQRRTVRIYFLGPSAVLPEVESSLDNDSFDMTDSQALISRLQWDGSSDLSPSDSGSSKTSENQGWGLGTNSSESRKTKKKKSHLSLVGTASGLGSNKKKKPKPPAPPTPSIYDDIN
Chain of UniProt Q9H7T9 (Q9H7T9 whole entry, looked up): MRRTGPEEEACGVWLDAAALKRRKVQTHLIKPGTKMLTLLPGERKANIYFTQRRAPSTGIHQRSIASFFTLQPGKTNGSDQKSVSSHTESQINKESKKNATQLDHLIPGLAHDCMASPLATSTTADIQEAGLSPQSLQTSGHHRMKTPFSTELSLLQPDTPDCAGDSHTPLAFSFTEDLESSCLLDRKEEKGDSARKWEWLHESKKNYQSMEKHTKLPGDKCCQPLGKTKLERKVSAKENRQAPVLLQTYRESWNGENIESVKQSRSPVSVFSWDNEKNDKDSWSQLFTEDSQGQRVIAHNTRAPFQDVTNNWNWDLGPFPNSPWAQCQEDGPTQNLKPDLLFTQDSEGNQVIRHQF

Target | log2 fold change (erlotinib) | log2 fold change [1] | log2 fold change [2] | log2 fold change [3] | log2 fold change [4] | log2 fold change [5] | log2 fold change [6] | log2 fold change [7] | log2 fold change [8] | log2 fold change (IRAK-1-4 Inhibitor I) | log2 fold change (ibrutinib) | log2 fold change [9] | log2 fold change (ralimetinib) | log2 fold change [10] | log2 fold change [11] | log2 fold change (pinometostat) | log2 fold change [12] | log2 fold change [13] | log2 fold change [14] | log2 fold change [15]
ANK2 (UniProt Q01484) | -0.089 | -0.173 | -0.028 | 0.325 | -0.059 | 0.011 | -0.031 | -0.126 | -0.131 | -0.069 | -0.024 | -0.058 | -0.029 | -0.178 | 0.08 | 0.062 | 0.071 | 0.423 (active) | – | –
ALDH2 isoform 2 (UniProt P05091) | – | -0.197 | – | 0.6 | 0.07 | -0.263 | 0.131 | 0.208 | 0.032 | – | -0.1 | -0.133 | -0.18 | – | 0.063 | – | – | 0.087 | -0.106 | 0.029
AZI2 (UniProt Q9H6S1) | -0.039 | – | -0.211 | – | 0.009 | -0.012 | – | -0.025 | 0.04 | – | 0.046 | – | -0.241 | -0.126 | -0.09 | – | -0.018 | 0.022 | – | –
AP2M1 (UniProt C9JTK4) | – | -0.114 | – | 0.322 | 0.172 | – | -0.12 | 0.084 | -0.065 | 0.056 | -0.044 | 0.049 | – | – | – | 0.03 | 0.085 | 0.001 | 0.036 | 0.005
ABITRAM (UniProt Q9NX38) | – | 0.084 | – | 0.018 | 0.023 | -0.05 | 0.034 | -0.037 | 0.018 | 0.041 | 0.005 | -0.073 | -0.088 | – | 0.016 | -0.025 | 0.049 | 0.001 | 0.029 | -0.008
ACSL6 isoform 1 (UniProt Q9UKU0) | -0.066 | – | 0.025 | – | -0.083 | -0.061 | – | -0.03 | 0.04 | – | 0.043 | – | -0.001 | -0.21 | 0.027 | – | -0.109 | 0.012 | 0.02 | 0.222
BRAF, A0A2R8Y8E0 | 0.073 | 0.15 | 0.083 | -0.248 | – | -0.987 (active) | -0.047 | -0.235 | -0.26 | 0.055 | – | 0.156 | 0.059 | -0.188 | 0.067 | -0.04 | 0.149 | 0.078 | – | –
BAIAP2 isoform 4 (UniProt Q9UQB8) | – | – | – | – | – | – | – | -0.16 | -0.048 | – | – | – | – | – | – | – | – | 0.053 | – | –
APOH (UniProt P02749) | -0.214 | -0.028 | 0.051 | -0.026 | 0.069 | -0.1 | -0.092 | 0.188 | 0.09 | 0.13 | 0.155 | 0.211 | -0.131 | -0.067 | 0.119 | -0.117 | 0.419 | -0.126 | – | –
ADD1 isoform 4 (UniProt P35611) | – | – | – | – | -0.019 | – | – | – | – | -0.21 | 0.029 | – | – | – | – | 0.122 | – | – | 0.169 | -0.117
BRMS1 (UniProt Q9HCU9) | – | -0.656 (active) | – | 0.09 | – | – | -0.041 | 0.024 | 0.119 | – | – | 0.055 | – | – | – | – | – | -0.014 | 0.075 | -0.002
AARSD1 (UniProt Q9BTE6) | 0.131 | -0.415 | 0.054 | -0.063 | -0.117 | – | 0.197 | – | – | 0.264 | 0.135 | 0.107 | – | -0.13 | – | 0.041 | -0.045 | – | – | –
ARRDC1 (UniProt Q8N5I2) | -0.079 | – | 0.038 | – | -0.05 | 0.042 | – | -0.03 | -0.066 | – | 0.062 | – | 0.076 | -0.07 | 0.094 | – | -0.075 | 0.045 | -0.075 | 0.102
ARHGAP4 isoform 2 (UniProt P98171) | 0.042 | -0.338 | 0.033 | 0.121 | -0.209 | -0.016 | -0.061 | -0.117 | 0.015 | – | 0.026 | -0.051 | 0.161 | -0.067 | -0.005 | – | -0.179 | 0.062 | – | –
AASDH (UniProt Q4L235) | 0.113 | – | 0.048 | – | 0.158 | 0.003 | – | -0.058 | 0.034 | 0.037 | -0.308 | – | -0.011 | -0.107 | -0.066 | 0.038 | -0.017 | -0.184 | 0.037 | -0.15
AUH (UniProt Q13825) | 0.155 | 0.042 | -0.035 | -0.122 | 0.112 | 0.039 | 0.065 | -0.028 | 0.059 | -0.237 | 0.031 | 0.036 | -0.003 | 0.084 | 0.026 | 0.28 | – | 0.032 | – | –
BAP18 isoform 3 (UniProt Q8IXM2) | 0.02 | – | -0.146 | – | – | – | – | -0.039 | -0.015 | – | – | – | – | 0.074 | – | – | – | -0.183 | – | –
BDH2 (UniProt Q9BUT1) | -0.003 | 0.204 | 0.184 | -0.031 | -0.005 | 0.085 | 0.103 | – | – | -0.009 | 0.041 | -0.073 | -0.059 | 0.183 | 0.001 | 0.004 | – | – | – | –
ATXN3 isoform 1 (UniProt P54252) | 0.082 | 0.107 | 0.038 | -0.042 | 0.082 | -0.038 | -0.115 | -0.073 | -0.002 | -0.031 | 0.028 | 0.065 | 0.018 | -0.314 | 0.234 | 0.021 | 0.018 | 0.016 | – | –
AUNIP isoform 2 (UniProt Q9H7T9) | -0.023 | 0.066 | 0.297 | 0.083 | – | – | 0.027 | 0.041 | 0.066 | – | – | -0.219 | – | -0.134 | – | – | – | -0.141 | – | –
ARMC8 isoform 6 (UniProt Q8IUR7) | -0.145 | 0.081 | -0.168 | -0.075 | 0.078 | – | -0.067 | – | – | – | 0.016 | 0.038 | – | 0.053 | – | – | -0.024 | – | – | –
ACTR3B (UniProt Q9P1U1) | -0.033 | – | 0.073 | – | – | -0.078 | – | -0.012 | 0.145 | -0.04 | – | – | -0.071 | 0.181 | 0.056 | -0.081 | -0.015 | -0.016 | – | –
ATXN7L3 isoform 2 (UniProt Q14CW9) | 0.069 | -0.31 | 0.071 | 0.025 | 0.159 | -0.122 | -0.037 | – | – | 0.114 | 0.147 | 0.027 | 0.036 | 0.066 | -0.053 | 0.093 | 0.018 | – | – | –
BRD2 isoform 2 (UniProt P25440) | -0.552 | – | 0.204 | -0.073 | 0.367 | – | 0.137 | -0.08 | -0.002 | 0.091 | -0.164 | -0.63 | – | 0.042 | – | 0.038 | – | -0.117 | – | –
AP2S1 (UniProt M0QZ21) | – | – | – | – | – | – | – | -0.625 | 0.21 | – | – | – | – | – | – | – | – | 0.139 | – | –
